The values below come from the antibiotic and cytotoxicity screens of Wong et al. (2023).

SMILES strings stand for the structures. Screen size: about 39,000 compounds; about 1,500 (3.8%) were called active. This is one part of a sample in which actives are shown more often than they occur.

The test system of the experiment is HSkMC (human skeletal muscle cells). Description: cytotoxicity call (relative viability < 0.9). The conditions noted are these: 10 µM.
With `COc1ccc(S(=O)(=O)Nc2ccc3c(c2)CC(=O)N([C@@H](C)CO)C[C@@H](C)[C@@H](CN(C)Cc2ccc(Oc4ccccc4)cc2)O3)cc1`, the cytotoxicity call was “inactive”. In the case of `CC(=O)OC1CC(C)(C)C(=C=C/C(C)=C/C=C/C(C)=C/C=C/C=C(C)/C=C/C=C(\C)C(=O)CC23OC2(C)CC(O)CC3(C)C)C(C)(O)C1` (stereo unspecified), the cytotoxicity call was “inactive”.

On to `Cc1cccc(CN(C)C[C@@H]2Oc3ncc(-c4cccc(C(F)(F)F)c4)cc3C(=O)N([C@H](C)CO)C[C@@H]2C)c1`, for which the cytotoxicity call is “inactive”. Regarding `CCC(C)n1ncn(-c2ccc(N3CCN(c4ccc(OCC5COC(Cn6cncn6)(c6ccc(Cl)cc6Cl)O5)cc4)CC3)cc2)c1=O.Cl.Cl` (stereo unspecified), the cytotoxicity call is “inactive”. Turning to `Clc1ccc(C(c2ccc(Cl)cc2)[n+]2ccn(C[C@@H](OCc3ccc(Cl)cc3Cl)c3ccc(Cl)cc3Cl)c2)cc1`, the cytotoxicity call was “active”. The result for `C[C@H]1CN([C@@H](C)CO)C(=O)Cc2cc(NC(=O)NC3CCCCC3)ccc2O[C@@H]1CN(C)C(=O)Nc1ccc(C(F)(F)F)cc1` reads “inactive”; that for `C[C@@H]1CN([C@@H](C)CO)C(=O)c2cccc(NC(=O)Nc3ccc(C(F)(F)F)cc3)c2O[C@@H]1CN(C)Cc1ccc(C(F)(F)F)cc1`, “active”. Turning to `CCC(=O)Nc1ccc2c(c1)OC[C@H](C)N(C(=O)CN1CCOCC1)C[C@@H](C)[C@H](OC)CN(C)C2=O`, the cytotoxicity call was “inactive”. `C[C@@H]1CN([C@@H](C)CO)C(=O)Cc2cc(NC(=O)CCCCCC(=O)Nc3ccccc3N)ccc2O[C@@H]1CN(C)Cc1ccc(-c2ccccc2)cc1`: the cytotoxicity call was “inactive”. Under `COc1ccc(S(=O)(=O)N[C@H]2C=C[C@@H](CC(=O)N3CCN(c4ccccc4)CC3)O[C@@H]2CO)cc1` stands “inactive”. The result for `CS(=O)(=O)N1CCN(Cc2cc3nc(-c4cccc5n[nH]cc45)nc(N4CCOCC4)c3s2)CC1` reads “active”.

Regarding `C[C@@H]1CN([C@H](C)CO)C(=O)c2c(c3ccccc3n2C)-c2ccccc2CO[C@@H]1CN(C)C(=O)[C@H](C)c1ccccc1`, the cytotoxicity call is “active”. Turning to `NC(=O)N1CCC(CC(=O)N2CCC([C@H]3c4ncc(Br)cc4CCc4cc(Cl)cc(Br)c43)CC2)CC1`, the cytotoxicity call is “inactive”.

As to `C[C@H](CO)N1C[C@H](C)[C@@H](CN(C)C(=O)Nc2ccc(C(F)(F)F)cc2)OCc2cn(nn2)CCCC1=O`, the cytotoxicity call is “inactive”. Turning to `C[C@@H]1CN([C@@H](C)CO)C(=O)c2cc(C#CC3(O)CCCC3)cnc2O[C@@H]1CN(C)C(=O)Cc1ccccc1`, the cytotoxicity call is “inactive”. Consider `CC(C)(C)C(=O)N1CCNCC1`, for which the cytotoxicity call was “inactive”. In the case of `COc1cccc(S(=O)(=O)N(C)C[C@H]2Oc3cc(Br)ccc3S(=O)(=O)N([C@@H](C)CO)C[C@H]2C)c1`, the cytotoxicity call was “inactive”. For `COc1ccc(NC(=O)Nc2ccc3c(c2)C(=O)N([C@@H](C)CO)C[C@H](C)[C@H](CN(C)C(=O)C2CCCCC2)OCCCC[C@H](C)O3)cc1`, the cytotoxicity call is “inactive”.

As for `C[C@H](CO)N1C[C@H](C)[C@H](CN(C)C(=O)Nc2ccccc2)OCCCC[C@H](C)Oc2ccc(NC(=O)Nc3cccc4ccccc34)cc2C1=O`, the cytotoxicity call was “inactive”. Consider `NCC[C@H]1CC[C@H](NC(=O)c2ccccc2F)[C@H](CO)O1`, for which the cytotoxicity call is “inactive”.

Consider `Cc1ccc(-c2nn[nH]n2)n1C`, for which the cytotoxicity call is “inactive”. As for `CC[C@@]1(O)C[C@H](O[C@H]2C[C@H](N(C)C)[C@H](O[C@H]3C[C@H](O)[C@H](O[C@H]4CCC(=O)[C@H](C)O4)[C@H](C)O3)[C@H](C)O2)c2c(cc3c(c2O)C(=O)c2c(O)cccc2C3=O)[C@H]1C(=O)OC`, the cytotoxicity call is “active”. The result for `C[C@@H]1CCCCO[C@H](CN(C)Cc2ccc(C(=O)O)cc2)[C@H](C)CN([C@H](C)CO)C(=O)c2cc(NC(=O)Nc3ccc(C(F)(F)F)cc3)ccc2O1` reads “inactive”; that for `Cc1ccc(S(=O)(=O)N(C)C[C@@H]2Oc3c(NC(=O)Nc4ccc(C(F)(F)F)cc4)cccc3C(=O)N([C@H](C)CO)C[C@H]2C)cc1`, “inactive”. For `C[C@H]1CCCCO[C@H](CN(C)Cc2ccc(C(F)(F)F)cc2)[C@@H](C)CN([C@@H](C)CO)C(=O)c2cc(NC(=O)Cc3ccccc3)ccc2O1`, the cytotoxicity call is “inactive”.

Turning to `Nc1nc(F)nc2c1ncn2[C@@H]1O[C@H](CO)[C@@H](O)[C@H]1O`, the cytotoxicity call is “active”. For `C[C@H]1CN([C@@H](C)CO)C(=O)c2cccc(NS(=O)(=O)c3cn(C)cn3)c2O[C@H]1CN(C)S(=O)(=O)c1ccc(F)cc1`, the cytotoxicity call was “inactive”. Regarding `COc1ccc2c3c(n(c2c1)C)[C@H](CO)N(C[C@]13CCN(CC1)C(=O)c1ccccn1)C(=O)c1ccccn1`, the cytotoxicity call is “inactive”.

As for `C[C@@H]1CN([C@H](C)CO)C(=O)c2cc(NS(=O)(=O)c3ccc(Cl)cc3)ccc2O[C@@H](C)CCCCO[C@@H]1CN(C)Cc1ccc(C(F)(F)F)cc1`, the cytotoxicity call is “inactive”. As for `COc1ccc2c3c([nH]c2c1)[C@@H](CO)N(C[C@]13CCN(CC1)CC1CCCC1)C(=O)Nc1cccc(c1)F`, the cytotoxicity call was “inactive”.

With `C[C@H]1CN([C@@H](C)CO)C(=O)c2cc(NC(=O)Nc3ccc(F)cc3)ccc2O[C@@H]1CN(C)CC1CCCCC1`, the cytotoxicity call was “inactive”. In the case of `CC(N)(Cc1ccc(O)c(O)c1)C(=O)O` (stereo unspecified) [listing 2 of 2 here], the cytotoxicity call was “inactive”.

On to `COCCOC(=O)N1C(=O)[C@@]2(c3cc(C#Cc4ccc(OC)cc4)ccc31)[C@H](c1ccc(O)cc1)N1[C@H](c3ccccc3)[C@H](c3ccccc3)OC(=O)[C@H]1[C@@H]2C(=O)NC[C@H](O)c1ccccc1`, for which the cytotoxicity call is “inactive”. Turning to `O=C(C[C@@H]1CC[C@@H](NC(=O)CN2CCOCC2)[C@@H](CO)O1)NCCc1ccccc1`, the cytotoxicity call was “inactive”. For the compound `COc1cccc(NC(=O)N[C@@H]2C=C[C@@H](CC(=O)N3CCN(C)CC3)O[C@H]2CO)c1`, the cytotoxicity call was “inactive”. Regarding `C[C@@H]1CCCCO[C@@H](CN(C)Cc2ccc(Cl)c(Cl)c2)[C@H](C)CN([C@@H](C)CO)C(=O)c2cc(NS(=O)(=O)c3ccc(Cl)cc3)ccc2O1`, the cytotoxicity call is “active”. For `C[C@@H]1CCCCO[C@H](CN(C)Cc2ccc(C(F)(F)F)cc2)[C@@H](C)CN([C@@H](C)CO)C(=O)c2cc(NC(=O)Nc3ccccc3)ccc2O1`, the cytotoxicity call was “inactive”. The result for `COCC(=O)Nc1ccc2c(c1)C(=O)N(C)C[C@@H](OC)[C@H](C)CN(C(=O)CN1CCOCC1)[C@H](C)CO2` reads “inactive”; that for `COc1ccc(S(=O)(=O)Nc2ccc3c(c2)C(=O)N([C@@H](C)CO)C[C@H](C)[C@H](CN(C)S(C)(=O)=O)OCCCC[C@@H](C)O3)cc1`, “inactive”; that for `C[C@@H]1CCCCO[C@@H](CN(C)CC2CCCCC2)[C@H](C)CN([C@H](C)CO)C(=O)c2cc(NC(=O)Nc3ccc(C(F)(F)F)cc3)ccc2O1`, “active”. Regarding `C[C@H]1CN([C@@H](C)CO)C(=O)c2cc(NS(=O)(=O)c3ccccc3)ccc2O[C@@H]1CN(C)Cc1ccc(-c2ccccc2)cc1`, the cytotoxicity call was “inactive”. In the case of `COc1ccc(NC(=O)Nc2ccc3c(c2)C(=O)N([C@H](C)CO)C[C@@H](C)[C@@H](CN(C)Cc2ccc4c(c2)OCO4)OCCCC[C@@H](C)O3)cc1`, the cytotoxicity call is “inactive”. Turning to `O=C(C[C@@H]1C[C@@H]2c3cc(NS(=O)(=O)c4ccccc4)ccc3O[C@@H]2[C@H](CO)O1)NCC(F)(F)F`, the cytotoxicity call is “inactive”. Under `C[C@H]1CN([C@@H](C)CO)C(=O)Cc2cc(NC(=O)Nc3ccc(C(F)(F)F)cc3)ccc2O[C@H]1CN(C)Cc1ccc(C(F)(F)F)cc1` stands “active”.

Take `CON=C(C(=O)NC1C(=O)N2C(C(=O)OCOC(=O)C(C)(C)C)=C(C=Cc3scnc3C)CSC12)c1csc(N)n1` (stereo unspecified): the cytotoxicity call is “inactive”. In the case of `C[C@H]1CN([C@@H](C)CO)C(=O)c2cc(NC(=O)Nc3ccc(F)cc3)ccc2O[C@H]1CN(C)C(=O)Nc1ccc(C(F)(F)F)cc1`, the cytotoxicity call was “inactive”.

As for `COc1ccc(CNC(=O)C[C@H]2C[C@H]3c4cc(NC(=O)NC5CCCC5)ccc4O[C@H]3[C@@H](CO)O2)cc1`, the cytotoxicity call was “inactive”.

With `C[C@@H]1O[C@@H](O[C@H]2[C@H](OC(=O)[C@]34CCC(C)(C)C[C@H]3C3=CC[C@H]5[C@@]6(C)CC[C@H](O[C@@H]7O[C@H](CO)[C@@H](O)[C@H](O)[C@H]7O)C(C)(C)[C@@H]6CC[C@@]5(C)[C@]3(C)C[C@H]4O)OC[C@H](O)[C@@H]2O)[C@H](O)[C@H](O[C@@H]2OC[C@H](O)[C@H](O)[C@H]2O)[C@H]1O[C@@H]1OC[C@@H](O)[C@H](O[C@@H]2OC[C@H](O)[C@H](O)[C@H]2O)[C@H]1O`, the cytotoxicity call was “inactive”. With `CC(N)(Cc1ccc(O)c(O)c1)C(=O)O` (stereo unspecified) [listing 1 of 2 here], the cytotoxicity call was “inactive”. For the compound `Cc1noc(C)c1S(=O)(=O)N(C)C[C@@H]1OCCCC[C@@H](C)Oc2ccc(NS(C)(=O)=O)cc2C(=O)N([C@@H](C)CO)C[C@@H]1C`, the cytotoxicity call is “inactive”. `CCCCc1oc2ccccc2c1C(=O)c1cc(I)c(OCCN(CC)CC)c(I)c1`: the cytotoxicity call was “active”. With `Cc1ccc(C(=O)Nc2cccc(C(F)(F)F)c2)cc1Nc1nc(-c2cccnc2)nc2c1cnn2C`, the cytotoxicity call is “inactive”. As for `CN(C)CCCCNC(=O)[C@H]1C[C@H]2C(=O)N3CCC[C@H]3C(=O)N2[C@H]1c1cccc(OCCO)c1`, the cytotoxicity call is “inactive”. `COc1ccc(S(=O)(=O)Nc2ccc3c(c2)C(=O)N([C@H](C)CO)C[C@@H](C)[C@@H](CN(C)Cc2ccc(-c4ccccc4)cc2)O3)cc1`: the cytotoxicity call was “active”.

Consider `Cc1noc(C)c1NC(=O)Nc1cccc2c1O[C@H](CN(C)Cc1ccc(C(F)(F)F)cc1)[C@H](C)CN([C@@H](C)CO)C2=O`, for which the cytotoxicity call was “inactive”. Consider `COc1ccc(S(=O)(=O)N[C@@H]2C=C[C@H](CC(=O)N3CCC(Cc4ccccc4)CC3)O[C@@H]2CO)cc1`, for which the cytotoxicity call is “inactive”. As to `C[C@H]1CCCCO[C@H](CN(C)Cc2ccc(C(F)(F)F)cc2)[C@@H](C)CN([C@@H](C)CO)C(=O)c2cc(NC(=O)Nc3ccc(F)cc3)ccc2O1`, the cytotoxicity call was “inactive”.

Take `C[C@H](CO)N1C[C@H](C)[C@H](CN(C)Cc2ccc(C(=O)O)cc2)Oc2ccc(NC(=O)Nc3ccc(C(F)(F)F)cc3)cc2CC1=O`: the cytotoxicity call was “inactive”. With `CCC(=O)N1CCN(c2ccc(-n3c(=O)ccc4cnc5ccc(-c6cnc7ccccc7c6)cc5c43)cc2C(F)(F)F)CC1`, the cytotoxicity call is “active”. Turning to `C=C(CO)C(=O)O[C@H]1C[C@@]2(C)OC(=O)/C(=C/C)[C@]2(O)CC[C@@]2(C)CC(=O)[C@]1(C(=C)C(=O)OC)O2`, the cytotoxicity call is “inactive”. As for `C[C@H](CO)N1C[C@H](C)[C@H](CN(C)Cc2ccccc2)Oc2c(NC(=O)Nc3ccc(C(F)(F)F)cc3)cccc2C1=O`, the cytotoxicity call was “inactive”.
